# Measurements from article PMC7862700, “An all-to-all approach to the identification of sequence-specific readers for epigenetic DNA modifications on cytosine”.
# Assays:
# Assay in all cases: DAPPL (digital affinity profiling via proximity ligation, sequencing); 10 mM Tris-HCl pH 7.5, 50 mM NaCl, 1 mM DTT, 4% glycerol, room temperature, 30 min; GST-TFs on glutathione beads, 16-mer random dsDNA library, 0.1% formaldehyde crosslink after washing; high values mean tight binding
# [1] = target: T1, FEV (Homo sapiens, UniProt Q99581 1-238); settings: protein: recombinant; tags: N-terminal GST; dsDNA, one strand shown
# T1 sequence: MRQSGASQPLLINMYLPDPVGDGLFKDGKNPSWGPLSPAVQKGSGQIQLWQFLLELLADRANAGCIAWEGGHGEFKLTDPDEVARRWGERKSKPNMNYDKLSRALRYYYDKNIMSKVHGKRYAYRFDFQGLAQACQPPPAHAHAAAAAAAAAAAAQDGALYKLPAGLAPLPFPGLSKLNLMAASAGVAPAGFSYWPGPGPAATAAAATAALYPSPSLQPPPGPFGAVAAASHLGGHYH
# Method in brief: (§1)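 Binding signal is each hexamer's read frequency for a factor divided by its frequency in the tag-only sample. The factors were GST-fused human transcription factors from yeast, captured on glutathione beads, DNA-barcoded and pooled with that sample. Pools were incubated with 200 nmole of a random double-stranded 16-mer DNA library in Tris/NaCl/DTT/glycerol buffer at room temperature for 30 min, then washed, crosslinked with 0.1% formaldehyde, proximity-ligated with BsaI/T4 ligase (1 h, 37 °C), PCR-amplified and sequenced on an Illumina NextSeq500.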
# [2] = target: ETV5 (Homo sapiens, UniProt P41161 1-510); settings: protein: recombinant; tags: N-terminal GST; dsDNA, one strand shown
# ETV5, sequence (P41161 whole entry): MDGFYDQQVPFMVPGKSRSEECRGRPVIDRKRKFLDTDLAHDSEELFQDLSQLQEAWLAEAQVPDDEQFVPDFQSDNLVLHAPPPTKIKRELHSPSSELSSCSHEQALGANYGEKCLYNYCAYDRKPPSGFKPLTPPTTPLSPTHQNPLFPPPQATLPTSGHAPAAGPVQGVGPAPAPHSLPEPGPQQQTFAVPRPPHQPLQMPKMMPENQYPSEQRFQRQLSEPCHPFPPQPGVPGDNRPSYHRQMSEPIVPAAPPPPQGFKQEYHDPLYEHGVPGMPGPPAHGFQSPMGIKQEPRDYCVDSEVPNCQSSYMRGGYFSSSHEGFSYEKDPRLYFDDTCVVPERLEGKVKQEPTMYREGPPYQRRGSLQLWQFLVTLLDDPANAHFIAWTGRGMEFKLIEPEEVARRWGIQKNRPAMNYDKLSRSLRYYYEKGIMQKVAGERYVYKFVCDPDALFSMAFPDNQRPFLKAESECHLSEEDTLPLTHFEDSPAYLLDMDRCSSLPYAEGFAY
# Method in brief: as §1
# [3] = target: HSF1 (Homo sapiens, UniProt Q00613 1-529); settings: protein: recombinant; tags: N-terminal GST; chain copies: 3; dsDNA, one strand shown
# HSF1, sequence (Q00613 whole entry): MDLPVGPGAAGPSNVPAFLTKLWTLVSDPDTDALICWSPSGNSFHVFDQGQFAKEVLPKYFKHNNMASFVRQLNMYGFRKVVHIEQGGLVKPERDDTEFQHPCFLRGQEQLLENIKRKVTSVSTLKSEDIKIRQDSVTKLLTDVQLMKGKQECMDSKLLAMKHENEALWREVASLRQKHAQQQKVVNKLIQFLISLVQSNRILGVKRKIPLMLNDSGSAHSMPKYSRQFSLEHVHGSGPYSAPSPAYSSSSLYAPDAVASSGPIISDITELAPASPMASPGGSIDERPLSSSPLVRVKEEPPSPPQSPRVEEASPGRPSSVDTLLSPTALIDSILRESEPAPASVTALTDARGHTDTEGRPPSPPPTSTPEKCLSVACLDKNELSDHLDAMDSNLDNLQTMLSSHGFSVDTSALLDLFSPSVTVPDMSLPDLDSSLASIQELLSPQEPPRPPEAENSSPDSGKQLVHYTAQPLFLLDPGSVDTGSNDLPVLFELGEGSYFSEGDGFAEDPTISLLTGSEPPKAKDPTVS
# Method in brief: as §1
# [4] = target: T2, SPIC (Homo sapiens, UniProt Q8N5J4 1-248); settings: protein: recombinant; tags: N-terminal GST; dsDNA, one strand shown
# T2 sequence: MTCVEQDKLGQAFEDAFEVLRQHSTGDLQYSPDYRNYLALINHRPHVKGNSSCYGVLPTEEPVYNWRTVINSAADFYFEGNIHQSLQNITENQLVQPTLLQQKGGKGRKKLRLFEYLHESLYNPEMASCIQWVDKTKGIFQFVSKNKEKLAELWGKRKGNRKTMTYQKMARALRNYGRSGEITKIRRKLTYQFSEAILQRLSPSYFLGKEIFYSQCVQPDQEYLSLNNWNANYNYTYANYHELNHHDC
# Method in brief: as §1
# [5] = target: ELF4 (Homo sapiens, UniProt Q99607 1-663); settings: protein: recombinant; tags: N-terminal GST; dsDNA, one strand shown
# ELF4, sequence (Q99607 whole entry): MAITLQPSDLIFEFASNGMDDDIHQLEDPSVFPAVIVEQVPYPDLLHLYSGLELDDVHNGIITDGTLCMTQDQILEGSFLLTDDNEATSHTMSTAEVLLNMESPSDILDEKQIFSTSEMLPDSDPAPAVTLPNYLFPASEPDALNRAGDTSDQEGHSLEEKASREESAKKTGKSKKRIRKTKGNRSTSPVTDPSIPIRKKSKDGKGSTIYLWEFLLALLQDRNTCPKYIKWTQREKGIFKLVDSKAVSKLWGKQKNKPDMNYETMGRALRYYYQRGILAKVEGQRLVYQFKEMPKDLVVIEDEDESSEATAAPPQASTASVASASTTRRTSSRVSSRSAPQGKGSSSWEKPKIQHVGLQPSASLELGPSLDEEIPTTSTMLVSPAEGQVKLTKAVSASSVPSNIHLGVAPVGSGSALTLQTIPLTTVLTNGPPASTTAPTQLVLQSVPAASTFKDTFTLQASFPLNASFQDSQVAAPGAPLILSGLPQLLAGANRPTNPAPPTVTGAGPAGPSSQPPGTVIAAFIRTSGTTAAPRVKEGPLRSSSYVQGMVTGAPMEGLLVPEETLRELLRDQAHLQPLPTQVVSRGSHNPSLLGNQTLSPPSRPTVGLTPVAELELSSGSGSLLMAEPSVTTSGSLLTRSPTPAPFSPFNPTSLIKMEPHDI
# Method in brief: as §1
# [6] = target: T3, ELK4 (Homo sapiens, UniProt P28324-2 1-405); settings: protein: recombinant; tags: N-terminal GST; dsDNA, one strand shown
# T3 sequence: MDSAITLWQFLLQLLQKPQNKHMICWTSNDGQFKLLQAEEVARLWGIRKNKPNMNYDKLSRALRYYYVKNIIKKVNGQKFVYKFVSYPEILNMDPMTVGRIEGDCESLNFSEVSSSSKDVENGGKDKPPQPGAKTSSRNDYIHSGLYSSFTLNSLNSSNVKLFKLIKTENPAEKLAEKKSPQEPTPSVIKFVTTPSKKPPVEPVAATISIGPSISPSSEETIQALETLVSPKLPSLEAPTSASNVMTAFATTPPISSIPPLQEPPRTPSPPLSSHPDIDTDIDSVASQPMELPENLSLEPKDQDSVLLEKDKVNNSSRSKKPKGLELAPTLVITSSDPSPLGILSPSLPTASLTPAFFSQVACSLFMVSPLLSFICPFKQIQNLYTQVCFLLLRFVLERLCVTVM
# Method in brief: as §1
# [7] = target: T4, ETV2 (Homo sapiens, UniProt O00321 1-342); settings: protein: recombinant; tags: N-terminal GST; dsDNA, one strand shown
# T4 sequence: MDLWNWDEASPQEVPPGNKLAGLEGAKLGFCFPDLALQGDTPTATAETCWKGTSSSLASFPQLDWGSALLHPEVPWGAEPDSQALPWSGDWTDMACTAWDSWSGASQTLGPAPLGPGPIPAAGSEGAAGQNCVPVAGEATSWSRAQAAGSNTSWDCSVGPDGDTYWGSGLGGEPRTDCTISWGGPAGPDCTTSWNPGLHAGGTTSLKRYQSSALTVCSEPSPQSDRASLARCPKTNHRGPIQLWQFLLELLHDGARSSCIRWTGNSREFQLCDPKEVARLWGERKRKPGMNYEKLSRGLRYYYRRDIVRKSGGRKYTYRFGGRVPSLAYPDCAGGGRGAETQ
# Method in brief: as §1
# [8] = target: T5, ELF3 (Homo sapiens, UniProt P78545 1-371); settings: protein: recombinant; tags: N-terminal GST; dsDNA, one strand shown
# T5 sequence: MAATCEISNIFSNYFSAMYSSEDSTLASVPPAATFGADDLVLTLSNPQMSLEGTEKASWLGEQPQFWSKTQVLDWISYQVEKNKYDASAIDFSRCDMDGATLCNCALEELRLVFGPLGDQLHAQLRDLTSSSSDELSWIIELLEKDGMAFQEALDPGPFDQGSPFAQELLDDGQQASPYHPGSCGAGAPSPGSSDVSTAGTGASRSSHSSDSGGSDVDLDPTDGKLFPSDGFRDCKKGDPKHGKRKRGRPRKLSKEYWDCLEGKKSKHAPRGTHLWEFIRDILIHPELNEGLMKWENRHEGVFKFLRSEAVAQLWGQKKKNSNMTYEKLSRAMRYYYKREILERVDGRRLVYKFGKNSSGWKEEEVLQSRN
# Method in brief: as §1
# [9] = target: CRX (Homo sapiens, UniProt O43186 1-299); settings: protein: recombinant; tags: N-terminal GST; dsDNA, one strand shown
# CRX, sequence (O43186 whole entry): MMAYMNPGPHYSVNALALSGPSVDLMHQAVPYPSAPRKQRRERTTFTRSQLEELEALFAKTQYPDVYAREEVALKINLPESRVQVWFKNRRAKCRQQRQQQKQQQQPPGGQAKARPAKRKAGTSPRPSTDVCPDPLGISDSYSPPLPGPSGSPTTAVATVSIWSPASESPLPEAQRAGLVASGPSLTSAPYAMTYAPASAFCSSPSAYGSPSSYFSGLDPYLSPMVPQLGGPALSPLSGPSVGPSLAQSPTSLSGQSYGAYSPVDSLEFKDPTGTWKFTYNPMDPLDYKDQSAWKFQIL
# Method in brief: as §1
# [10] = target: ETV1 (Homo sapiens, UniProt P50549 1-477); settings: protein: recombinant; tags: N-terminal GST; dsDNA, one strand shown
# ETV1, sequence (P50549 whole entry): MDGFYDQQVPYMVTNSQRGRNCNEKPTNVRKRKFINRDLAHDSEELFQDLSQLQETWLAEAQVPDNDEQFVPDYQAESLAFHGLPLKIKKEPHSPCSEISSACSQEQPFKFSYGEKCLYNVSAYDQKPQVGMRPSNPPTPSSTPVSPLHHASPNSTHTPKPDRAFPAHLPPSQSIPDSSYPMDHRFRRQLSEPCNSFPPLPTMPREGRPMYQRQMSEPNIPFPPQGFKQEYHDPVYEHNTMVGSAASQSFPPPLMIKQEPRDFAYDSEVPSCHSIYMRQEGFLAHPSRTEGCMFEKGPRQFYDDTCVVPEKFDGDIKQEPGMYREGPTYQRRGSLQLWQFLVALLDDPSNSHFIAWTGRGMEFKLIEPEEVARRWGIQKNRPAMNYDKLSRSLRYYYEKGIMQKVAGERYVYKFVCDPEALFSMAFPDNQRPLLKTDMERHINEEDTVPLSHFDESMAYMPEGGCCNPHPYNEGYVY
# Method in brief: as §1
# [11] = target: T6, ERF (Homo sapiens, UniProt P50548 1-548); settings: protein: recombinant; tags: N-terminal GST; dsDNA, one strand shown
# T6 sequence: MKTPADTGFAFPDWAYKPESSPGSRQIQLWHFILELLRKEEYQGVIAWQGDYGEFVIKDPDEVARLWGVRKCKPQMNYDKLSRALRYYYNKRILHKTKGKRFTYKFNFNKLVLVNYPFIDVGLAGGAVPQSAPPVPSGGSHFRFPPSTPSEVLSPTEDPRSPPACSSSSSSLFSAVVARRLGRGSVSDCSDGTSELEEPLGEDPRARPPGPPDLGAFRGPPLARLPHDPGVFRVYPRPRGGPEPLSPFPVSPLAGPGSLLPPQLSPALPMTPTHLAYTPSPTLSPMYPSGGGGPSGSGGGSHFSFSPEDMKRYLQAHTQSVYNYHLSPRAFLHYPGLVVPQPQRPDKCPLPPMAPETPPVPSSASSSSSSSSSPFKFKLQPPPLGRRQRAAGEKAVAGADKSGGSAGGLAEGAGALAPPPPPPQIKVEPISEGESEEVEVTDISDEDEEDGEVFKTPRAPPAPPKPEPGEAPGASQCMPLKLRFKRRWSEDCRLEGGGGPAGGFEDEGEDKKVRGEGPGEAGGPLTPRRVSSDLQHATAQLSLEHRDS
# Method in brief: as §1
# [12] = target: T7, ETV3L (Homo sapiens, UniProt Q6ZN32 1-361); settings: protein: recombinant; tags: N-terminal GST; dsDNA, one strand shown
# T7 sequence: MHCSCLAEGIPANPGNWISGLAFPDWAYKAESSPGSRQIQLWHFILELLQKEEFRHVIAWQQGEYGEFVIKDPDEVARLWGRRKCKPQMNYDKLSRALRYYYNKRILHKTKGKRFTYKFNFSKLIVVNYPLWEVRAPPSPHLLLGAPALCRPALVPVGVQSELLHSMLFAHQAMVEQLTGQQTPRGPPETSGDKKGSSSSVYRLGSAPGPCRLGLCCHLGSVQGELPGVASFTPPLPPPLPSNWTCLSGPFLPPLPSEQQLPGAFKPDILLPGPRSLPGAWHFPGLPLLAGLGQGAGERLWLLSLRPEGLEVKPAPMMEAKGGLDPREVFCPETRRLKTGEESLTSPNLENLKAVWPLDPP
# Method in brief: as §1
# [13] = target: T8, ETS2 (Homo sapiens, UniProt P15036 1-469); settings: protein: recombinant; tags: N-terminal GST; dsDNA, one strand shown
# T8 sequence: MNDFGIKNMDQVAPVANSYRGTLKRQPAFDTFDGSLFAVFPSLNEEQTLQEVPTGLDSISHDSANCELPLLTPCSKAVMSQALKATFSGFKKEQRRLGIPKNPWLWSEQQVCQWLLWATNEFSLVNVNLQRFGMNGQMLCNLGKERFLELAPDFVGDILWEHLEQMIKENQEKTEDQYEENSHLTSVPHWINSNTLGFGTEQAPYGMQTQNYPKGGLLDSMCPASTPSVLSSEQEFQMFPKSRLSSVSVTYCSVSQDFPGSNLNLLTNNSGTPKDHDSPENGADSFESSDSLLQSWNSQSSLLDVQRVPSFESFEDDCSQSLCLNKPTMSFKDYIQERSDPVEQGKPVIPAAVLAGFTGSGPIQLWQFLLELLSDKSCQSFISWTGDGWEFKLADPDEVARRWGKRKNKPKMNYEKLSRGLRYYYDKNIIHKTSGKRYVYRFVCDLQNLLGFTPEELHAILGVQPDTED
# Method in brief: as §1
# [14] = target: T9, SPDEF (Homo sapiens, UniProt O95238 1-335); settings: protein: recombinant; tags: N-terminal GST; dsDNA, one strand shown
# T9 sequence: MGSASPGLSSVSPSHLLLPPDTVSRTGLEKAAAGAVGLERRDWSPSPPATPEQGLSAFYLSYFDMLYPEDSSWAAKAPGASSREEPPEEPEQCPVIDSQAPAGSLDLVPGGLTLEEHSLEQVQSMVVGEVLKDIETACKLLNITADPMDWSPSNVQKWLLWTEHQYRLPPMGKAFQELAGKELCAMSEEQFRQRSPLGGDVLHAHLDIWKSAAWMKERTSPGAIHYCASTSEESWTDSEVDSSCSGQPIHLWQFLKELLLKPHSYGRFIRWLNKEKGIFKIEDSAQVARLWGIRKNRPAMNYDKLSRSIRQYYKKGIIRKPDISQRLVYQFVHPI
# Method in brief: as §1
# [15] = target: T10, ETV7 (Homo sapiens, UniProt Q9Y603 1-341); settings: protein: recombinant; tags: N-terminal GST; dsDNA, one strand shown
# T10 sequence: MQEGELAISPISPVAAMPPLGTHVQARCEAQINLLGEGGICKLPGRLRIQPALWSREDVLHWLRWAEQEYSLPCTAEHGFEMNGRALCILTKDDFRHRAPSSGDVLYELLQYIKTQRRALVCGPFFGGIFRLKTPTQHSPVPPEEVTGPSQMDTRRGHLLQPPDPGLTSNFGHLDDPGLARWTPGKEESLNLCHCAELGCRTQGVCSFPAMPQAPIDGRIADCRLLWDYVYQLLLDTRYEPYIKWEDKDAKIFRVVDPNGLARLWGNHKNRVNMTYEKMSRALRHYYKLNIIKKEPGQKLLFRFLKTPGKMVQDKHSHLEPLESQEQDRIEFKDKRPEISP
# Method in brief: as §1
# [16] = target: T11, ELF5 (Homo sapiens, UniProt Q9UKW6-2 1-255); settings: protein: recombinant; tags: N-terminal GST; dsDNA, one strand shown
# T11 sequence: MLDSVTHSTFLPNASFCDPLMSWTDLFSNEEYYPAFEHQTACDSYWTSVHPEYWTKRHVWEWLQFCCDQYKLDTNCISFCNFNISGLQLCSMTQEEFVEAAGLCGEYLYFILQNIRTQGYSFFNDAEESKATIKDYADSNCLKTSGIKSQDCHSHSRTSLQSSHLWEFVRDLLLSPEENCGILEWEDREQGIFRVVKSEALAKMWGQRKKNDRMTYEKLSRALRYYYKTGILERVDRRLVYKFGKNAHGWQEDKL
# Method in brief: as §1
# [17] = target: T12, ETV3 (Homo sapiens, UniProt P41162-2 1-143); settings: protein: recombinant; tags: N-terminal GST; dsDNA, one strand shown
# T12 sequence: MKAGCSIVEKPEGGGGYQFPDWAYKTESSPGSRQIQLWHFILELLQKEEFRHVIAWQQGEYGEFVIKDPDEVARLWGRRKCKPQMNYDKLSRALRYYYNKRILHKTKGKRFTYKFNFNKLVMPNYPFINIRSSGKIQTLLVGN
# Method in brief: as §1
# [18] = target: ETV6 (Homo sapiens, UniProt P41212 1-452); settings: protein: recombinant; tags: N-terminal GST; dsDNA, one strand shown
# ETV6, sequence (P41212 whole entry): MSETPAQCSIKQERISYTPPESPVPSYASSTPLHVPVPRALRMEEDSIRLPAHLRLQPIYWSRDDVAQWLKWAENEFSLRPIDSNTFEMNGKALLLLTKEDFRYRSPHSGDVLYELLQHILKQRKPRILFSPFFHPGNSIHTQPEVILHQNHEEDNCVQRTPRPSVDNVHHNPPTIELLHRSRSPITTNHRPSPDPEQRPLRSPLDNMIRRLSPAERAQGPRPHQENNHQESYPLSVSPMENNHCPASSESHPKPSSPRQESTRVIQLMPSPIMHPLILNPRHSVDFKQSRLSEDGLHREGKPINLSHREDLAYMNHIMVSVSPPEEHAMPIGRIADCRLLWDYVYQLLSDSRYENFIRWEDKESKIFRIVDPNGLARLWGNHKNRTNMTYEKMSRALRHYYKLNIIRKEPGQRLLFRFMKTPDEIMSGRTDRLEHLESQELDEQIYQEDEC
# Method in brief: as §1
sequence,measurement,setting,value
ATATAC,binding signal,[1],"1.11 fold enrichment (6-mer frequency, TF over GST control)"
same,binding signal,[2],"1.16 fold enrichment (6-mer frequency, TF over GST control)"
same,binding signal,[3],"1.12 fold enrichment (6-mer frequency, TF over GST control)"
same,binding signal,[4],"1.17 fold enrichment (6-mer frequency, TF over GST control)"
same,binding signal,[5],"1.13 fold enrichment (6-mer frequency, TF over GST control)"
same,binding signal,[6],"1.2 fold enrichment (6-mer frequency, TF over GST control)"
same,binding signal,[7],"1.12 fold enrichment (6-mer frequency, TF over GST control)"
same,binding signal,[8],"1.22 fold enrichment (6-mer frequency, TF over GST control)"
same,binding signal,[9],"1.08 fold enrichment (6-mer frequency, TF over GST control)"
same,binding signal,[10],"1.21 fold enrichment (6-mer frequency, TF over GST control)"
same,binding signal,[11],"1.19 fold enrichment (6-mer frequency, TF over GST control)"
same,binding signal,[12],"1.17 fold enrichment (6-mer frequency, TF over GST control)"
same,binding signal,[13],"1.26 fold enrichment (6-mer frequency, TF over GST control)"
same,binding signal,[14],"1.29 fold enrichment (6-mer frequency, TF over GST control)"
same,binding signal,[15],"1.24 fold enrichment (6-mer frequency, TF over GST control)"
same,binding signal,[16],"1.12 fold enrichment (6-mer frequency, TF over GST control)"
same,binding signal,[17],"1.17 fold enrichment (6-mer frequency, TF over GST control)"
same,binding signal,[18],"1.19 fold enrichment (6-mer frequency, TF over GST control)"
